The supplement of paper PMC10127200
Counter-ions that a name gives are not always drawn.

Experiments:
Assay in all cases: Euclidean distance of Cell Painting phenotypic profile (signed KS, 77 features) to DMSO centroid (dimensionless distance); 5 or 10 uM (library dependent); higher = stronger phenotypic change vs DMSO (phenoactivity)
Conditions in all cases: 48 h
786-O = system: 786-O
Procedure, shortened: (§1)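 Five cancer lines and a healthy fibroblast line received library compounds at 10 or 5 uM (library-dependent, 0.1% DMSO final) for 48 h. Stained cells were imaged confocally at 20X (9 fields/well). Harmony extracted 77 features, each scored as a signed Kolmogorov-Smirnov statistic against same-plate vehicle wells. Profiles were plate-position corrected, correlation-weighted and replicate-averaged at the top dose. Phenoactivity is the Euclidean distance from each profile to the median vehicle profile.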

A549 = system: A549
Procedure, shortened: as §1

DU145 = system: DU145
Procedure, shortened: as §1

FB = system: FB
Procedure, shortened: as §1

HEPG2 = system: HEPG2
Procedure, shortened: as §1

OVCAR4 = system: OVCAR4
Procedure, shortened: as §1

| SMILES | Euclidean distance (786-O) | Euclidean distance (A549) | Euclidean distance (DU145) | Euclidean distance (FB) | Euclidean distance (HEPG2) | Euclidean distance (OVCAR4) |
| --- | --- | --- | --- | --- | --- | --- |
| COc1ccc(Cc2cnc(N)nc2N)cc1OC [Diaveridine] | 0.784 | 1.57 | 1.59 | 1.23 | 0.387 | 1.42 |
| Cc1c(O)c(=O)ccn1C [Deferiprone] | 1.58 | 0.809 | 1.07 | 1.18 | 0.561 | 0.947 |
| CN1CCN(CC(=O)N2c3ccccc3C(=O)Nc3cccnc32)CC1 [Pirenzepine dihydrochloride] | 0.695 | 1.06 | 0.77 | 0.7 | 1.03 | 0.804 |
| COc1ccc(CCC(=O)Nc2nc3ccc(Cl)cc3s2)cc1OC | 1.29 | 1.76 | 1.19 | 0.998 | 1.39 | 1.52 |
| C=CCN1CCCC1CNC(=O)c1cc2nn[nH]c2cc1OC (stereo not drawn) [Alizapride HCl] | 0.796 | 1.43 | 1.04 | 1.13 | 1.28 | 0.984 |
| Nc1nc(N)c2nc(-c3cccc(O)c3)cnc2n1 | 0.828 | 1.47 | 1.28 | 2.43 | 0.858 | 1.9 |
| C[C@H]1[C@H](OC(=O)CCC(=O)O)O[C@@H]2O[C@@]3(C)CC[C@H]4[C@H](C)CC[C@@H]1[C@@]24OO3 [Artesunate] | 1.44 | 2.06 | 1.01 | 1.66 | 1.03 | 1.88 |
| CN1CCN(c2ccc(OC(F)(F)F)c(Nc3ncc4c(n3)-c3c(c(C(N)=O)nn3CCO)CC4)c2)CC1 | 2.75 | 4.08 | 3.85 | 3.73 | 2.82 | 3.67 |
| Cc1cc(-c2ccc(CC(=O)Nc3ccc(-c4cccnc4)cc3)cc2)ccn1 | 1.31 | 1.03 | 0.823 | 1.02 | 0.787 | 1.36 |
| Cc1cn(-c2cc(NC(=O)c3ccc(C)c(Nc4nccc(-c5cnccn5)n4)c3)cc(C(F)(F)F)c2)cn1 [Radotinib] | 1.61 | 1.33 | 1.78 | 1.12 | 0.843 | 1.17 |
| CNCc1cc(-c2ccccc2F)n(S(=O)(=O)c2cccnc2)c1 [Vonoprazan Fumarate (TAK-438)] | 0.884 | 0.5 | 0.972 | 1.23 | 0.474 | 0.89 |
| CCOc1ccccc1OC(c1ccccc1)C1CNCCO1 (stereo not drawn) [Reboxetine mesylate] | 1.05 | 0.873 | 2.32 | 0.844 | 2.49 | 0.786 |
| O=C1NC(=O)/C(=C/c2ccc(-c3ccc(F)cc3O)o2)S1 | 1.18 | 0.855 | 1.25 | 1.02 | 0.814 | 0.97 |
| O=C1NC(=O)C(=Cc2ccc(-c3ccc(F)cc3)o2)S1 (stereo in doubt) | 1.04 | 0.938 | 1.43 | 1.29 | 0.808 | 1.33 |
| CC(C)(Sc1ccncc1-c1ccc(C#N)c2ccccc12)C(=O)O [Verinurad (RDEA3170)] | 0.821 | 0.673 | 0.864 | 1.25 | 0.457 | 1.2 |
| COC(=O)Nc1nc2cc(C(=O)c3ccccc3)ccc2[nH]1 [Mebendazole] | 3.02 | 3.03 | 3.69 | 2.58 | 3 | 2.7 |
| CNC1(C)C2CCC(C2)C1(C)C (stereo not drawn) [Mecamylamine Hydrochloride] | 1.04 | 0.418 | 0.617 | 1.01 | 0.384 | 1.18 |
| C[N+](C)(C)CCO.[Cl-] [Choline Chloride] | 0.795 | 0.549 | 0.73 | 0.801 | 0.682 | 1.46 |
| Nc1[nH]cnc2ncnc1-2 [Adenine sulfate] | 1.69 | 0.409 | 1.17 | 0.763 | 0.765 | 0.878 |
| Cc1cc(C(C)(C)C)c(O)c(C(C)(C)C)c1 [Butylated hydroxytoluene] | 0.873 | 0.945 | 0.885 | 0.657 | 1.03 | 0.752 |
| CCCc1nc(C)c2c(=O)nc(-c3cc(S(=O)(=O)N4CCN(CC)CC4)ccc3OCC)[nH]n12 [Vardenafil HCl Trihydrate] | 1.18 | 0.732 | 1.26 | 1.02 | 0.77 | 0.83 |
| CC[C@@]1(O)C(=O)OCc2c1cc1n(c2=O)Cc2cc3c(CN(C)C)c(O)ccc3nc2-1 [Topotecan] | 3.37 | 4.25 | 3.94 | 3.77 | 3.31 | 2.85 |
| CCOC(=O)c1c(CSc2ccccc2)n(C)c2cc(Br)c(O)c(CN(C)C)c12 [Arbidol HCl] | 1.37 | 1.41 | 2.16 | 1.38 | 1.34 | 1.63 |
| NC(=O)c1cn(Cc2c(F)cccc2F)nn1 [Rufinamide] | 1.34 | 1.42 | 0.931 | 1.23 | 0.473 | 1.4 |

| SMILES | Euclidean distance (786-O) | Euclidean distance (A549) | Euclidean distance (DU145) | Euclidean distance (FB) | Euclidean distance (HEPG2) | Euclidean distance (OVCAR4) |
| --- | --- | --- | --- | --- | --- | --- |
| C[C@@H](O)[C@H]1C(=O)N2C(C(=O)O)=C(S[C@@H]3CN[C@H](C(=O)N(C)C)C3)[C@H](C)[C@H]12 [Meropenem] | 1.75 | 1.63 | 0.873 | 1.2 | 1.05 | 1.15 |
| N=C(N)NCCC[C@H](N)C(=O)O [L-arginine] | 1.03 | 0.798 | 1.21 | 0.843 | 0.876 | 0.97 |
| CC(=O)O[C@]1(C(C)=O)CC[C@H]2[C@@H]3C=C(C)C4=CC(=O)CC[C@]4(C)[C@H]3CC[C@@]21C [Megestrol Acetate] | 1.71 | 1.65 | 1.57 | 1.46 | 1.89 | 1.61 |
| N#CC(=C(/N)Sc1ccccc1N)/C(C#N)=C(\N)Sc1ccccc1N | 1.54 | 1.18 | 0.907 | 1.57 | 1.81 | 1.48 |
| CC(C)Cc1ccc(C(C)C(=O)OCc2ccccn2)cc1 (stereo not drawn) [Ibuprofen piconol] | 1.39 | 0.595 | 0.983 | 0.788 | 0.518 | 1.2 |
| COc1cc(OC)c(/C=C/S(=O)(=O)Cc2ccc(OC)c(NCC(=O)O)c2)c(OC)c1 | 2.84 | 2.83 | 4.64 | 3.03 | 3.6 | 2.72 |
| COc1cc2ncnc(Nc3cccc(Cl)c3F)c2cc1OC(=O)N1CCN(C)C[C@H]1C | 1.15 | 2.05 | 1.72 | 1.4 | 0.691 | 1.33 |
| C=CC(=O)Nc1cc(Nc2nccc(-n3cc(CN(C)C)c(-c4ccccc4)n3)n2)c(OC)cc1N1CCOCC1 | 0.904 | 1.76 | 1.79 | 1.2 | 1.27 | 2.16 |
| C[N+]1(C)[C@@H]2C[C@@H](OC(=O)C(O)(c3cccs3)c3cccs3)C[C@H]1[C@@H]1O[C@@H]12 [Tiotropium Bromide hydrate] | 1.26 | 0.676 | 0.73 | 1.02 | 0.978 | 0.837 |
| CC(C)C(=O)OCC(=O)[C@@]12O[C@H](C3CCCCC3)O[C@@H]1C[C@H]1[C@@H]3CCC4=CC(=O)C=C[C@]4(C)[C@H]3[C@@H](O)C[C@@]12C [Ciclesonide] | 1.71 | 2.49 | 2.88 | 2.36 | 2.25 | 2.09 |
| Cc1ccc(NC(=O)c2ccc(CN3CCN(C)CC3)cc2)cc1Nc1nccc(-c2cccnc2)n1 [Imatinib (STI571)] | 1.85 | 1.68 | 1.9 | 2.04 | 1.78 | 1.48 |
| Nc1nccs1 [Aminothiazole] | 0.905 | 1.79 | 2.14 | 1.92 | 0.971 | 1.9 |
| N=C(N)c1ccc(OCCCCCOc2ccc(C(=N)N)cc2)cc1 [Pentamidine] | 1.54 | 2.11 | 1.64 | 0.958 | 2.12 | 1.65 |
| C=CC1=C(C(=O)O)N2C(=O)[C@@H](NC(=O)/C(=N\OCC(=O)O)c3csc(N)n3)[C@H]2SC1 [Cefixime] | 1.35 | 0.916 | 0.778 | 1.38 | 0.6 | 1.73 |
| C/C(O)=C(\C#N)C(=O)Nc1ccc(C(F)(F)F)cc1 [Teriflunomide] | 0.702 | 0.732 | 0.988 | 1.1 | 0.844 | 2.02 |
| C=CC(=O)N1CCC(Oc2cc3c(Nc4ccc(Cl)c(Cl)c4F)ncnc3cc2OC)CC1 [Poziotinib (HM781-36B)] | 1.98 | 3.02 | 2.11 | 2.99 | 3.43 | 2.12 |
| CC(C)(Sc1cc(C(C)(C)C)c(O)c(C(C)(C)C)c1)Sc1cc(C(C)(C)C)c(O)c(C(C)(C)C)c1 [Probucol] | 0.793 | 0.681 | 0.734 | 0.921 | 1.07 | 1.14 |
| OCCOc1ccc(/C(=C(/CCCl)c2ccccc2)c2ccccc2)cc1 [Ospemifene] | 0.936 | 1.29 | 0.819 | 0.945 | 1.26 | 1.06 |
| C[N+]1(C)CCC(OC(=O)C(O)(c2ccccc2)C2CCCC2)C1 (stereo not drawn) [Glycopyrrolate] | 1.08 | 0.747 | 1.06 | 1.02 | 0.678 | 1.74 |
| COc1ccc2cc(CCC(C)=O)ccc2c1 [Nabumetone] | 0.791 | 1.11 | 0.872 | 0.947 | 0.532 | 1.55 |
| CC(C)(Oc1ccc(CCNC(=O)c2ccc(Cl)cc2)cc1)C(=O)O [Bezafibrate] | 0.885 | 1.16 | 0.777 | 1.09 | 1.04 | 1.71 |
| Cc1ccc([C@@H]2O[C@H](CO)[C@@H](O)[C@H](O)[C@H]2O)cc1Cc1ccc(-c2ccc(F)cc2)s1 [Canagliflozin] | 1.32 | 1.86 | 0.716 | 1.12 | 0.807 | 1.77 |
| O=c1[nH]c(=O)n([C@H]2C[C@H](O)[C@@H](CO)O2)cc1C(F)(F)F [Trifluridine] | 2.89 | 3.28 | 2.74 | 1.07 | 3.56 | 2.85 |
| CC1(C)S[C@@H]2[C@H](NC(=O)COc3ccccc3)C(=O)N2[C@H]1C(=O)O [Penicillin V potassium salt] | 1.25 | 1.22 | 1.35 | 0.767 | 0.481 | 1.67 |
